Reference: PubChem BioAssay (Tox21)
Records with an inconclusive call do not appear. Active and inactive are the calls of the source. Calls follow the shape of the dose curve; as a rule, active = well fitted curve in the direction sought with a large enough effect in the repeat runs; inconclusive = weak or mixed curves; inactive = no such curve, though single readings can be large; an effect the other way counts as inactive or inconclusive.

How the values were obtained:
[1] = Caspase-3/7 induction in HepG2 cells by small molecules, qHTS assay (AID 1346978); also: nearly all actives have a fitted effect of over 15% in size
Summary of the method: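 Wild-type HepG2 cells, 2,000/well, settled 5 hr at 37 C and 5% CO2, then compound-treated for 17 hr; caspase-3/7 activity read by luminescent Caspase-Glo 3/7 after 30 min at room temperature.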

[2] = Caspase-3/7 induction in CHO-K1 cells by small molecules, qHTS cell viability counter screen (AID 1346979); also: nearly all actives have a fitted effect of over 35% in size; also: potency is read from the fitted curve at half-maximal effect
Summary of the method: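 Viability readout by fluorescence (CellTiter-Fluor) on wild-type CHO-K1 cells exposed for 16hr at 37C and 5% CO2 to compounds delivered in DMSO; reagent incubated 1hr before reading.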

[3] = Caspase-3/7 induction in CHO-K1 cells by small molecules, qHTS assay (AID 1346980); also: nearly all actives have a fitted effect of over 15% in size
Summary of the method: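 Wild-type CHO-K1 cells exposed to compounds for 17hr at 37 C, 5% CO2. Caspase-3/7 activity then measured by Caspase-Glo 3/7 luminescence after 30min at room temperature.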

[4] = Caspase-3/7 induction in HepG2 cells by small molecules, qHTS cell viability counter screen (AID 1346981); also: nearly all actives have a fitted effect of over 30% in size; also: potency is read from the fitted curve at half-maximal effect; as to activity change, negative = cytotoxicity: series mostly up to about 92 µM
Summary of the method: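 The parent HepG2 line is plated at 2,000 cells per well and rested 5 hr before compound pinning from DMSO stocks. Following a 16-hr treatment at 37 C, a fluorogenic live-cell substrate (CellTiter-Fluor) reports viability after 1 hr.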

[5] = target: Nuclear receptor subfamily 1 group I member 2 (Homo sapiens) (UniProt O75469); assay: Human pregnane X receptor (PXR) small molecule agonists, qHTS assay (AID 1346982); also: nearly all actives have a fitted effect of over 35% in size; also: potency is read from the fitted curve at half-maximal effect
Summary of the method: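 After plating in 5% charcoal-stripped FBS and a 5 hr rest, PXR-Luc HepG2 cells received compounds in DMSO. Following 24 hr at 37 C, ONE-Glo was added and light output read.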

[6] = target: Cytochrome P450 2D6 (Homo sapiens) (UniProt P10635); assay: Cytochrome P450 Family 2 Subfamily D Member 6 (CYP2D6) small molecule antagonists: luciferase reporter qHTS assay (AID 1671196); also: nearly all actives have a fitted effect of over 50% in size; also: potency is read from the fitted curve at half-maximal effect; as to activity change, negative = inhibition: series mostly up to about 120 µM
Summary of the method: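 Quantitative HTS of Tox21 chemicals against CYP2D6 using a luminescent proluciferin substrate. After NADPH addition, 1 h room-temperature reaction; luminescence recorded 20 min post detection reagent.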

[7] = target: Cytochrome P450 2C19 (Homo sapiens) (UniProt P33261); assay: Cytochrome P450 Family 2 Subfamily C Member 19 (CYP2C19) small molecule antagonists: luciferase reporter qHTS assay (AID 1671197); also: nearly all actives have a fitted effect of over 65% in size; also: potency is read from the fitted curve at half-maximal effect; as to activity change, negative = inhibition: series mostly up to about 120 µM
Summary of the method: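 Relative luminescence units recorded 20 min after the detection reagent stopped a 1 h, 37C CYP2C19 reaction on proluciferin substrate, which was started by NADPH regeneration following 10 min room-temperature compound preincubation; ketoconazole positive control.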
% is scaled to controls: 0 for no effect and ±100 for the full control effect.

Nuclear receptor subfamily 1 group I member 2 (Homo sapiens), sequence (O75469 whole entry, looked up): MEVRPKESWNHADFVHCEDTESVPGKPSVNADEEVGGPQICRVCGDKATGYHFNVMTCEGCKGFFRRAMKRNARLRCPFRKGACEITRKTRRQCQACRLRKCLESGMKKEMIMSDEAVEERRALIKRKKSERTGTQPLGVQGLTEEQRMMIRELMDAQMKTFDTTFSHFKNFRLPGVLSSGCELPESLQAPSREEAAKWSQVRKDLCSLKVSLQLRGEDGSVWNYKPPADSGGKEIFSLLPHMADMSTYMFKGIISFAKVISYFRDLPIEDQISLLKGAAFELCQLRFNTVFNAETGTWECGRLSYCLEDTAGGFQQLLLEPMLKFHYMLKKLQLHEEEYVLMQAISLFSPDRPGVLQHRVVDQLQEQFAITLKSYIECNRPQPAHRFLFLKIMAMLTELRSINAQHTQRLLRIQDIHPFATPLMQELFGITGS
Cytochrome P450 2C19 (Homo sapiens), sequence (P33261 whole entry, looked up): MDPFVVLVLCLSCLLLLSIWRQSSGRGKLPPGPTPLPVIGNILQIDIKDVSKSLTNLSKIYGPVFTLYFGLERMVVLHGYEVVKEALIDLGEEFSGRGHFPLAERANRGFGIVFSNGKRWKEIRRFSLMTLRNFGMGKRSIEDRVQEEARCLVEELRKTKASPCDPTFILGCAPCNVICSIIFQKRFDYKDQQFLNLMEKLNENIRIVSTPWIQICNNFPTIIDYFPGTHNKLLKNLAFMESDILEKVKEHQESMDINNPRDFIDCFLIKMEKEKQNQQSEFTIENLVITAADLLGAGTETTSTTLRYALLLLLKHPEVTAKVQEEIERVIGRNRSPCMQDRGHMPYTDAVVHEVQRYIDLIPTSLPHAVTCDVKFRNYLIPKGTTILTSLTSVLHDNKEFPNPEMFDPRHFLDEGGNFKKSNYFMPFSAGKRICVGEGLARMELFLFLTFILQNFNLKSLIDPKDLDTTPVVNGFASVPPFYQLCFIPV
Cytochrome P450 2D6 (Homo sapiens), sequence (P10635 whole entry, looked up): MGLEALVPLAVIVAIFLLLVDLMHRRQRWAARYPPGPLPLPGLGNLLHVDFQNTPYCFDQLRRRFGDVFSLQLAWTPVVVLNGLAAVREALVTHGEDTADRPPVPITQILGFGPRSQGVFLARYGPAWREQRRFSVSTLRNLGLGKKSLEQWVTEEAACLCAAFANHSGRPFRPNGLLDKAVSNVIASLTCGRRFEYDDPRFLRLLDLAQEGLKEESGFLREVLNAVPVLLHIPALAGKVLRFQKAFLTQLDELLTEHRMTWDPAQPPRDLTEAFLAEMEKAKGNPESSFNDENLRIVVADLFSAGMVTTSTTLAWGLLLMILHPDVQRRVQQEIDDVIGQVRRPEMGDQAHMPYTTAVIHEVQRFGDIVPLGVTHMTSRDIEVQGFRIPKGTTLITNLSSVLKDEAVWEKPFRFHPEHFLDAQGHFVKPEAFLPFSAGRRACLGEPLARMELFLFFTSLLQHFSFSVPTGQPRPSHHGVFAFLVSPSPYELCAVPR

CCCCCCc1ccc(-c2ccc(C#N)cc2)cc1
inactive: Potency [1] | Potency [2] | Potency [3] | Potency [4] | Potency [5]
active: Potency [6] 39.2 µM | Potency [7] 44 µM

O=C(NCC1CN(c2ccc(N3CCOCC3=O)cc2)C(=O)O1)c1ccc(Cl)s1 (stereo not given)
inactive: Potency [1] | Potency [2] | Potency [3] | Potency [4] | Potency [5] | Potency [6] | Potency [7]

S=C([S-])NCCNC(=S)[S-].[Mn+2]
inactive: Potency [1] | Potency [2] | Potency [3] | Potency [4]
active: Potency [5] 30.6 µM | Potency [7] 17.8 µM

OC[C@H]1O[C@@H](OCCc2ccc(O)cc2)[C@H](O)[C@@H](O)[C@@H]1O
inactive: Potency [1] | Potency [2] | Potency [3] | Potency [4] | Potency [5] | Potency [7]

C1CCCNCCC1
inactive: Potency [1] | Potency [2] | Potency [3] | Potency [4] | Potency [5] | Potency [6] | Potency [7]

CC/C=C\CCOC(=O)CC
inactive: Potency [1] | Potency [2] | Potency [3] | Potency [4] | Potency [5] | Potency [6] | Potency [7]

O=C(O)c1ccccc1Cl
inactive: Potency [1] | Potency [2] | Potency [3] | Potency [4] | Potency [5] | Potency [7]

Cc1ccc(N=Nc2c(O)c(C(=O)O)cc3ccccc23)c(S(=O)(=O)O)c1
inactive: Potency [1] | Potency [3] | Potency [5] | Potency [6] | Potency [7]
active: Potency [2] 23.6 µM | Potency [4] 29.7 µM

COc1cc2nc(Cl)nc(N)c2cc1OC
inactive: Potency [1] | Potency [2] | Potency [3] | Potency [4] | Potency [5] | Potency [6] | Potency [7]

O=C(O)c1ccco1
inactive: Potency [1] | Potency [2] | Potency [3] | Potency [4] | Potency [5] | Potency [6] | Potency [7]

C/C=C/C(=O)CC
inactive: caspase activation [1] 0.108% [at 19 µM] | activity change, negative = cytotoxicity [2] 0.0214% [at 19 µM] | caspase-3/7 activation [3] 1.13% [at 19 µM] | activity change, negative = cytotoxicity [4] -1.71% [at 19 µM] | activity change, negative = inhibition [6] 0.0645% [at 23.6 µM] | Potency [7]
active: Potency [5] 10.5 µM

O=C(CS)Nc1ccccc1
active: Potency [7] 8.71 µM
inactive: Potency [1] | Potency [2] | Potency [3] | Potency [4] | Potency [5] | Potency [6]

O=C1CCC(=O)O1
inactive: Potency [1] | Potency [2] | Potency [3] | Potency [4] | Potency [5] | Potency [7]

Cc1c(N)cccc1[N+](=O)[O-]
inactive: Potency [1] | Potency [2] | Potency [3] | Potency [4] | Potency [5] | Potency [6] | Potency [7]

O=C1CCCCCCCCCCCC(=O)OCCO1
inactive: Potency [1] | Potency [2] | Potency [3] | Potency [4] | Potency [5]
active: Potency [7] 71 µM

CC(C)(CO)[N+](=O)[O-]
inactive: Potency [1] | Potency [2] | Potency [3] | Potency [4] | Potency [5] | Potency [6] | Potency [7]

COc1cc(Cl)c(OC)cc1N
active: Potency [5] 48.6 µM | Potency [6] 63.3 µM | Potency [7] 22.4 µM
inactive: Potency [1] | Potency [2] | Potency [3] | Potency [4]

c1cc(CCCc2ccncc2)ccn1
active: Potency [5] 61.1 µM | Potency [6] 1.78 µM | Potency [7] 1.59 µM
inactive: Potency [1] | Potency [2] | Potency [3] | Potency [4]

CCCCCCCN
inactive: Potency [1] | Potency [2] | Potency [3] | Potency [4] | Potency [5] | Potency [7]

CC1=CC[C@H](C(C)C)C=C1
inactive: Potency [1] | Potency [2] | Potency [3] | Potency [4]
active: Potency [5] 27.3 µM | Potency [6] 56.4 µM | Potency [7] 39.9 µM

CCN(CC)c1ccc2c(-c3ccccc3C(=O)O)c3ccc(=[N+](CC)CC)cc-3oc2c1
inactive: Potency [1] | Potency [3]
active: Potency [2] 2.17 µM | Potency [4] 5.45 µM | Potency [5] 24.3 µM | Potency [6] 35.6 µM | Potency [7] 71 µM

CCCCCC[C@@H](O)C/C=C\CCCCCCCC(=O)OC
active: Potency [7] 25.3 µM
inactive: Potency [1] | Potency [2] | Potency [3] | Potency [4] | Potency [5] | Potency [6]

CCCCC(CC)CN1C(=O)C2C3C=CC(C3)C2C1=O (stereo not given)
inactive: Potency [1] | Potency [2] | Potency [3] | Potency [4]
active: Potency [5] 27.3 µM | Potency [6] 31.7 µM | Potency [7] 3.56 µM

CCO[C@H](Cc1ccc(OCCc2ccc(OS(C)(=O)=O)cc2)cc1)C(=O)O
inactive: Potency [1] | Potency [2] | Potency [3] | Potency [4] | Potency [5] | Potency [6] | Potency [7]

CCNc1cc(O)ccc1C
active: Potency [2] 60.4 µM | Potency [5] 48 µM | Potency [6] 39.5 µM | Potency [7] 35.2 µM
inactive: Potency [1] | Potency [3] | Potency [4]

O=C(O)C1(C(=O)O)CCC1.[NH2-].[NH2-].[Pt+2]
inactive: Potency [1] | Potency [2] | Potency [3] | Potency [4] | Potency [5]
active: Potency [7] 21.9 µM

C=C(C)C(=O)OCCO
inactive: Potency [1] | Potency [2] | Potency [3] | Potency [4] | Potency [6]

CCOc1ccc(O)cc1
inactive: Potency [1] | Potency [2] | Potency [3] | Potency [4] | Potency [6]
